Test [1] in a line: NCATS anti-infectives library activity on the primary C. elegans qHTS viability assay (AID 1745855; calls by dose curve; further: potency means the concentration at half of the fitted maximal effect). Particulars: C. elegans worm area imaging, day 7. In a few lines: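 Titration-based screen in worms: eggs hatched overnight in M9, L1 larvae fed TOP10 capsules in S medium with compound, incubated 21 °C for 7 days; fluorescent objects gated by size and intensity at days 0, 3 and 7.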
Background: qHTS replaces the single test concentration by a dilution series.

Test [2] in a line: Viability counterscreen for antagonist of constitutive androstane receptor (CAR) against the NCATS DSHEA and TCM libraries (AID 1794837).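 Further: compound exposure lasted 24 h before viability reading.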 Particulars: CAR reporter cell line viability counterscreen, qHTS; series mostly up to 40 µM. In a few lines: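 HepG2-CYP2B6-hCAR cells, 2,500/well, were exposed 24 hr at 37C to substances together with 48 uM CITCO (final). Viability was read as CellTiter-Fluor fluorescence (Ex/Em 405/540 nm) after 1 hr.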
In general terms: A counterscreen serves to expose hits that act by an unwanted route or on another target.

The nature of test [3]: Viability counterscreen for agonist of constitutive androstane receptor (CAR) against the NCATS DSHEA and TCM libraries (AID 1794838). To be noted: HepG2 cell viability counterscreen, CAR agonist assay, co-treated with 0.75 µM CAR antagonist; series mostly up to 40 µM. Put shortly: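 HepG2-CYP2B6-hCAR cells (2,500/well) treated 24 h at 37C with compounds plus 0.75 uM PK11195; viability read by CellTiter-Fluor fluorescence, Ex/Em 405/540 nm.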

In test [4] the target is Nuclear receptor subfamily 1 group I member 3 (Homo sapiens) (UniProt Q14994). Description: Primary qHTS for agonist of constitutive androstane receptor (CAR) against the NCATS DSHEA and TCM libraries (AID 1794839).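 Further: HepG2 cells expressing human CAR with a CYP2B6 reporter plus PK11195 antagonist.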 To be noted: CAR agonist reporter cells, qHTS luminescence, CAR antagonist co-added at 0.75 µM; series mostly up to 40 µM. Put shortly: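 HepG2-CYP2B6-hCAR cells, 2,500/well, attached 5 h, then dosed with 0.75 µM PK11195 (final) for 24 h at 37 °C. Luciferase luminescence read (ONE-Glo); CellTiter-Fluor viability (Ex/Em 405/540 nm) in same wells; CITCO positive control.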
Sequence of Nuclear receptor subfamily 1 group I member 3 (Homo sapiens) (Q14994 whole entry, looked up): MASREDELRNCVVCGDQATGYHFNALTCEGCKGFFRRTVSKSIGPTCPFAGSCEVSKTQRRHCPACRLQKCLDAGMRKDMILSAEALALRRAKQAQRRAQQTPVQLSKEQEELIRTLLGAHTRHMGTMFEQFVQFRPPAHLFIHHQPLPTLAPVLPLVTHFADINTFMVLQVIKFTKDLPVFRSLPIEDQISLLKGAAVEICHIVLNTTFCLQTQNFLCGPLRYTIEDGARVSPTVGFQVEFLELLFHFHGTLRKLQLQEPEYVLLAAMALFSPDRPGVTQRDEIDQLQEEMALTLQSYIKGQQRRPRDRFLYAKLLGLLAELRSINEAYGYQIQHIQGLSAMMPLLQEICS

Test [5] is described as follows: HepG2 viability counterscreen (readout 2: ATP content) against the NCATS DSHEA and TCM libraries (AID 1794840). Particulars: ATP content luminescence; series mostly up to 27.3 µM. Put shortly:
(§1)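 HepG2 cells, 1,000/well, attached ~4 h, then exposed ~24 h at 37C to substances. Protease activity read by fluorescence of 25 uM GF-AFC (Ex/Em 380/510 nm) after 30 min; ATP then by CellTiter-Glo luminescence.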

Test [6] is described as follows: HepG2 viability counterscreen (readout 1: protease activity) against the NCATS DSHEA and TCM libraries (AID 1794841).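 Further: cells exposed to compounds for about 24 h before the protease read.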 Particulars: qHTS concentration series; series mostly up to 27.3 µM. In a few lines: as §1

Results filed as inconclusive are left out. Active and inactive are the calls of the source. Unless noted, the call rests on the fitted dose curve; in most records, active means well fitted curve in the direction sought with a large enough effect; inconclusive means small, poorly fitted or top-dose-only effect, or another doubt; inactive means no such curve, though single readings can be large; an effect the other way counts as inactive or inconclusive.

For `CC[C@@H](C)[C@H]1O[C@]2(CC[C@@H]1C)C[C@@H]1C[C@@H](C/C=C(\C)[C@@H](O[C@H]3C[C@H](OC)[C@@H](O[C@H]4C[C@H](OC)[C@@H](O)[C@H](C)O4)[C@H](C)O3)[C@@H](C)/C=C/C=C3\CO[C@@H]4[C@H](O)C(C)=C[C@@H](C(=O)O1)[C@]34O)O2`, in test [1], the Potency is 5.8 nM (active).

With `O=C(O)c1cc(O)c(O)c(O)c1`, the molecule was called inactive in test [2], in test [3], in test [4], in test [5] and in test [6].

With `C[S+](CC[C@H](N)C(=O)O)C[C@H]1O[C@@H](n2cnc3c(N)ncnc32)[C@H](O)[C@@H]1O` (some centres not stated), the molecule was classed as inactive in test [2], in test [3], in test [5] and in test [6].

Take `CCCCCCCCCCCCCCCCCC(=O)O`: the call in test [5] and in test [6] was inactive.
